Reference: PubChem BioAssay (Tox21)
Records with an inconclusive call do not appear. Active and inactive are the calls of the source. Unless noted, calls follow the shape of the dose curve; as a rule, active = well fitted curve in the direction sought with a large enough effect in the repeat runs; inconclusive = weak or mixed curves; inactive = no such curve, though single readings can be large; an effect the other way counts as inactive or inconclusive.

Experiments:
[1] = qHTS assay for small molecule agonists of the p53 signaling pathway (AID 651631; calls by dose curve; also: nearly all actives have a fitted effect of over 15% in size)
Method in brief: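 Testing took place in human colorectal HCT-116 cells with stable p53RE-driven beta-lactamase. After 16 h of compound exposure at 37 °C, a FRET substrate was added and fluorescence recorded 2 h later.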

[2] = qHTS assay for small molecules that induce genotoxicity in human embryonic kidney cells expressing luciferase-tagged ATAD5 (AID 651632); also: nearly all actives have a fitted effect of over 15% in size
Method in brief: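 Increased luciferase signal from ATAD5-tagged reporter cells indicates DNA-damage-driven ATAD5 induction. HEK293T cells are treated for 16 hr at 37C before detection with Amplite.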

[3] = qHTS assay for small molecule agonists of the p53 signaling pathway - cell viability (AID 651633; calls by dose curve; also: series mostly up to about 83 µM; nearly all actives have a fitted effect of over 30% in size)
Method in brief: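 p53RE-bla cells were treated with compound for 16 hours at 37 C. Cytotoxicity was then measured as CellTiter-Glo luminescence after 30 min at room temperature.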

[4] = qHTS assay for small molecules that induce genotoxicity in human embryonic kidney cells expressing luciferase-tagged ATAD5 - cell viability (AID 651634; calls by dose curve; also: nearly all actives have a fitted effect of over 25% in size)
Method in brief: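 Cytotoxicity counterscreen in HEK293T cells bearing an ATAD5-luciferase reporter: live-cell protease activity measured by CellTiter-Fluor fluorescence after 15.5 hr compound exposure.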

[5] = qHTS assay for small molecule disruptors of the mitochondrial membrane potential - cell viability (AID 720634; calls by dose curve;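 also: human HepG2 liver cancer cells; series mostly up to about 83 µM; nearly all actives have a fitted effect of over 20% in size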)
Method in brief: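 After overnight attachment at 37 C, HepG2 cells received compound or DMSO vehicle for 1 hr. Viability is then taken from ATP-driven luminescence following a 30 min room-temperature CellTiter-Glo step.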

[6] = qHTS assay to test for compound auto fluorescence at 590 nm (red) in HepG2 cells (AID 720674)
Method in brief: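 Seeding: 2,000 HepG2 cells/well, MEM/10% FBS, overnight 37 C. Dosing: compound vs DMSO. Incubation: 1 hr, 37 C, 5% CO2. Read: fluorescence 540 ex/590 em, Rose Bengal sodium as red reference.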

[7] = qHTS assay to test for compound auto fluorescence at 535 nm (green) in HepG2 cells (AID 720675)
[8] = qHTS assay to test for compound auto fluorescence at 460 nm (blue) in HEK293 cells (AID 720678)
Method in brief: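 Auto fluorescence in the blue band was quantified as triamterene equivalency. HEK293 cells were seeded at 2,000/well, dosed after a 4-5 hr attachment, and kept overnight at 37C before the 405/460 nm reading.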

[9] = qHTS assay to test for compound auto fluorescence at 590 nm (red) in HEK293 cells (AID 720679)
Method in brief: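 Autofluorescence equivalency to Rose Bengal sodium, 540/590nm, in HEK293 cells exposed overnight to 23 nL compound per well.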

[10] = qHTS assay for small molecule disruptors of the mitochondrial membrane potential (AID 720635); also: potency is read from the fitted curve at half-maximal effect
Method in brief: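 HepG2 cells exposed to compound 1 hr at 37C, then Mito-MPS dye 30 min. Ratio read of aggregate (540/590 nm) versus monomer (490/535 nm) fluorescence.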
% is scaled to controls: 0 for no effect and ±100 for the full control effect.

COc1cccc(C=O)c1
inactive: Potency [1] | outcome [2] | Potency [3] | Potency [4] | Potency [5] | outcome [6] | outcome [7] | outcome [8] | outcome [9]

Cc1ccc2c(c1)C1CN(C)CCC1N2 (centres undefined)
inactive: Potency [1] | outcome [2] | Potency [3] | Potency [4] | Potency [5] | Potency [10] | outcome [6] | outcome [7] | outcome [8] | outcome [9]

ClCOCCl
inactive: Potency [1] | outcome [2] | Potency [3] | Potency [4] | Potency [5] | Potency [10] | outcome [6] | outcome [7] | outcome [8] | outcome [9]

N#CN=C1SCCN1Cc1ccc(Cl)nc1
inactive: Potency [1] | outcome [2] | Potency [3] | Potency [4] | Potency [5] | Potency [10] | outcome [6] | outcome [7] | outcome [8] | outcome [9]

ClCC1CO1 (centres undefined)
inactive: Potency [1] | outcome [2] | Potency [3] | Potency [4] | Potency [5] | Potency [10] | outcome [6] | outcome [7] | outcome [8] | outcome [9]

Cc1cc(OC(=O)N(C)C)nn1C(=O)N(C)C
inactive: Potency [1] | outcome [2] | Potency [3] | Potency [4] | Potency [5] | Potency [10] | outcome [6] | outcome [7] | outcome [8] | outcome [9]

CCCCS(=O)(=O)Cl
inactive: Potency [1] | outcome [2] | Potency [3] | Potency [4] | Potency [5] | Potency [10] | outcome [6] | outcome [7] | outcome [8] | outcome [9]

COP(=O)(O)OC
inactive: Potency [1] | outcome [2] | Potency [3] | Potency [4] | Potency [5] | Potency [10] | outcome [6] | outcome [7] | outcome [8] | outcome [9]

CC(C)(C)C(=O)Cl
inactive: Potency [1] | outcome [2] | Potency [3] | Potency [4] | Potency [5] | Potency [10] | outcome [6] | outcome [7] | outcome [9]

CCCOc1nn(C(=O)NS(=O)(=O)c2ccccc2C(=O)OC)c(=O)n1C
inactive: Potency [1] | outcome [2] | Potency [3] | Potency [4] | Potency [5] | Potency [10] | outcome [6] | outcome [7] | outcome [8] | outcome [9]

CCCCCCCCSC(=O)Oc1cc(Cl)nnc1-c1ccccc1
inactive: Potency [1] | outcome [2] | Potency [3] | Potency [4] | Potency [5] | outcome [6] | outcome [7] | outcome [8] | outcome [9]
active: Potency [10] 30.6 µM

COc1cccc([C@@]2(O)CCCC[C@@H]2CN(C)C)c1
inactive: Potency [1] | outcome [2] | Potency [3] | Potency [4] | Potency [5] | outcome [6] | outcome [7] | outcome [8] | outcome [9]

CCCCOC(C)=O
inactive: Potency [1] | outcome [2] | Potency [3] | Potency [4] | Potency [5] | Potency [10] | outcome [6] | outcome [7] | outcome [8] | outcome [9]

CS(=O)(=O)Cl
inactive: Potency [1] | outcome [2] | Potency [3] | Potency [4] | Potency [5] | outcome [6] | outcome [7] | outcome [8] | outcome [9]

NCC1(CC(=O)O)CCCCC1
inactive: Potency [1] | outcome [2] | Potency [3] | Potency [4] | Potency [5] | Potency [10] | fluorescence, relative to Rose Bengal [6] 0.106% [at 18.6 µM] | fluorescence, % of fluorescein control [7] 0.0214% [at 18.6 µM] | fluorescence, % of fluorescent control [9] 0.0233% [at 18.6 µM]

Clc1nc(Cl)nc(Nc2ccccc2Cl)n1
inactive: Potency [1] | outcome [2] | Potency [3] | Potency [4] | Potency [5] | Potency [10] | outcome [6] | outcome [7] | outcome [9]

COC(=O)[C@@H](N)CCCN/C(N)=N/[N+](=O)[O-]
inactive: Potency [1] | outcome [2] | Potency [3] | Potency [4] | Potency [5] | Potency [10] | outcome [6] | outcome [7] | outcome [8] | outcome [9]

CC[C@H](N)c1ccccc1
inactive: Potency [1] | outcome [2] | Potency [3] | Potency [4] | Potency [5] | outcome [6] | outcome [7] | outcome [8] | outcome [9]

CCCOC(=O)Cc1ccc(OCC(=O)N(CC)CC)c(OC)c1
inactive: Potency [1] | outcome [2] | Potency [3] | Potency [4] | Potency [5] | Potency [10] | outcome [6] | outcome [7] | outcome [8] | outcome [9]

ClCCCCl
inactive: Potency [1] | outcome [2] | Potency [3] | Potency [4] | Potency [5] | outcome [6] | outcome [7] | outcome [8] | outcome [9]

C/C(=N\NC(=O)Nc1cc(F)cc(F)c1)c1ncccc1C(=O)O
inactive: Potency [1] | outcome [2] | Potency [3] | Potency [4] | Potency [5] | outcome [6] | outcome [7] | outcome [8] | outcome [9]

ClC(Cl)(Cl)Cl
inactive: Potency [1] | outcome [2] | Potency [3] | Potency [4] | Potency [5] | Potency [10] | outcome [6] | outcome [7] | outcome [8] | outcome [9]

CCOc1cc(OP(=S)(OC)OC)nc(CC)n1
inactive: Potency [1] | outcome [2] | Potency [3] | Potency [4] | Potency [5] | outcome [6] | outcome [7] | outcome [8] | outcome [9]

CCOP(=O)(CN(CCO)CCO)OCC
inactive: Potency [1] | outcome [2] | Potency [3] | Potency [4] | Potency [5] | Potency [10] | outcome [6] | outcome [7] | outcome [8] | outcome [9]

COc1ccc2c(C(=O)c3ccc(Cl)cc3)c(C)n(CC(=O)O)c2c1
inactive: Potency [1] | outcome [2] | Potency [3] | Potency [4] | Potency [5] | outcome [6] | outcome [7] | outcome [8] | outcome [9]
